The whole screen tested about 86,000 compounds, of which about 1,400 (1.6%) were called active. No stated cut-off is given here; in the data, active means inhibition above about 50%; inactive means the rest. The list comes from a sample in which actives are over-represented; it also holds similar structures and randomly drawn compounds.
What follows are molecules tested against Estrogen receptor (Homo sapiens) (UniProt P03372) (assay: ERα–SRC-1 coactivator interaction inhibitors, primary screen, biochemical, TR-FRET, ERα LBD, estradiol-bound (AID 629;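 further: 0% = receptor plus peptide control and 100% = peptide only without receptor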)). Conditions: TR-FRET ER-alpha LBD / SRC-1 peptide, at 25.6 µM, hits give high values.
Sequence of Estrogen receptor (Homo sapiens) (P03372 whole entry, looked up, the tested form may be a part): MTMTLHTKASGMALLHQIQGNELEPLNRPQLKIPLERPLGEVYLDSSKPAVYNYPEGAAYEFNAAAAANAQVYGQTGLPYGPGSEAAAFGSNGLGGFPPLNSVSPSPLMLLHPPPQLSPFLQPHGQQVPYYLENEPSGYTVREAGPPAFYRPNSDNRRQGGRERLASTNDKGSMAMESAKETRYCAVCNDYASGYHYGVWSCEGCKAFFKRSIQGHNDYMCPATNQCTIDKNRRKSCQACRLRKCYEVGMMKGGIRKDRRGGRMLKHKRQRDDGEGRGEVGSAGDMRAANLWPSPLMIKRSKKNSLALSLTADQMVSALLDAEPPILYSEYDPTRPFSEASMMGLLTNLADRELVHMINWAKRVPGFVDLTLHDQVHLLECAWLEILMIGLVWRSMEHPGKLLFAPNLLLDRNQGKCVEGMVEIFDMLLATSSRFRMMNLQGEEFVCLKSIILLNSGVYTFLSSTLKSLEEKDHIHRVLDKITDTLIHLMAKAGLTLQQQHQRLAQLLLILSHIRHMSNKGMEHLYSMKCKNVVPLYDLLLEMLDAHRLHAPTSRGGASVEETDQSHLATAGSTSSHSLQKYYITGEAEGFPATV
Cc1ccc(OC(=O)c2ccccc2C(=O)OCC(F)(F)C(F)F)cc1 was tested, and the inhibition was -6.39% (inactive).
Cc1nc2c(c(=O)n1Cc1ccco1)c1nc3ccccc3nc1n2Cc1ccccc1 was tested, and the inhibition was 79.5% (active).
With CCOc1ccccc1/C=c1\sc2nc(-c3ccco3)nn2c1=O the inhibition was 57.2% (active).
With CCCCOc1ccccc1/C=c1/sc2nc(-c3oc4ccccc4c3C)nn2c1=O the inhibition was 50% (active).
With O=C(OCC#CCSc1nnc(-c2ccncc2)o1)c1sc2ccccc2c1Cl the inhibition was -0.24% (inactive).
For COc1ccc(CC(=O)Nc2ccc(-c3nnc(-c4ccc(C)cc4)o3)cc2)cc1, the inhibition was 8.24% (inactive).
Cn1c(=NC(=O)c2cnccn2)sc2ccccc21 was tested, and the inhibition was 56.8% [fluorescence artefact?] (active).
In the case of O=C(c1cc2sccc2n1Cc1ccc(F)cc1)N1CCc2ccccc21, the inhibition is reported as -24.7% (inactive).
CC(=O)Nc1cccc(Oc2cc(C#N)c(C#N)cc2N2CCOCC2)c1 was tested, and the inhibition was 8.98% (inactive).
With CN(Cc1ccccc1)C(=O)COc1ccccc1 the inhibition was 21% (inactive).
For CCOc1cc(C(=O)Nc2c(C)ccc3nsnc23)cc(OCC)c1OCC, the inhibition was 8.18% (inactive).
For FC(F)(F)c1nnc2sc(-c3ccco3)nn12, the inhibition was 2.64% (inactive).
In the case of O=C(Nc1nncs1)c1cccc(S(=O)(=O)N2CCCCC2)c1, the inhibition is reported as -7.35% (inactive).
In the case of O=S(=O)(NCCNS(=O)(=O)c1ccccc1)c1ccccc1, the inhibition is reported as -4.42% (inactive).
For CCNCCC(=O)N1c2ccccc2Sc2ccc(NC(=O)OCC)cc21, the inhibition was -22% (inactive).
O=S(=O)(NN=C1CCCCCCC1)c1ccc(Br)cc1 was tested, and the inhibition was -3.65% (inactive).
For CC(Sc1nc2ccccc2c(=O)n1Cc1ccco1)C(=O)c1ccccc1 (stereo unspecified), the inhibition was 4.97% (inactive).
With CCOC(=O)c1ccccc1NS(=O)(=O)c1ccc(OC)cc1 the inhibition was -11.3% (inactive).
O=C(Nc1nc(-c2ccncc2)cs1)C1COc2ccccc2O1 (stereo unspecified) was tested, and the inhibition was 1.84% (inactive).
With CCc1ccccc1NC1c2ccccc2C(=O)N1c1cccnc1 (stereo unspecified) the inhibition was -8.02% (inactive).
With Fc1ccc(-c2ccc(-c3nn4c(-c5ccco5)nnc4s3)o2)cc1 the inhibition was 69.7% [fluorescence artefact?] (active).
For O=C(NCCN1CCN(Cc2ccccc2)CC1)c1cc2c(=O)[nH]c3ccccc3c2s1, the inhibition was 24.2% (inactive).
In the case of Cc1cc(C)c2c(n1)nn1c(-n3ccnc3)cc(C)nc21, the inhibition is reported as 4.13% (inactive).
For O=c1/c(=C/c2ccc(CNS(=O)(=O)c3ccccc3)o2)sc2n1CCN=2, the inhibition was 51.2% [fluorescence artefact?] (active).
CC1(C)CCc2nc(SCc3ccccc3)c(C#N)cc2C1 was tested, and the inhibition was -2.01% (inactive).
In the case of COc1ccc(-c2nnc(SCC(=O)c3ccc4c(c3)OCCO4)o2)cc1, the inhibition is reported as 22.7% (inactive).
For COc1cc(-c2nc(-c3ccncc3)no2)cc(OC)c1OC, the inhibition was -8.51% (inactive).
In the case of Cc1cc(C)c2c(n1)nn1c(N3CCOCC3)cc(C)nc21, the inhibition is reported as 10.7% (inactive).
In the case of COc1ccc(C2CC(c3cccs3)=Nc3ccccc3S2)cc1OC (stereo unspecified), the inhibition is reported as 15.7% (inactive).
In the case of CC(=O)c1cccc(NC(=O)Nc2ccc(C)cc2)c1, the inhibition is reported as 4.59% (inactive).
For Cc1ccc(-c2noc(CSc3nnnn3-c3ccccc3)n2)cc1, the inhibition was -3.97% (inactive).
With CCOc1ccc2cc(C#N)c(SCC(=O)OC)nc2c1 the inhibition was 17.3% (inactive).
With Cc1ccc2[nH]c(=O)c(-c3nc4c(C)cccn4c3NCc3ccco3)cc2c1 the inhibition was 92.7% [fluorescence artefact?] (active).
With CCOC(=O)N1CCN(C(=O)c2n[nH]c(=O)c3ccccc23)CC1 the inhibition was -4.02% (inactive).
With Cc1ccccc1-c1nnc(SCC(=O)NCc2ccc3c(c2)OCO3)n1C the inhibition was -3.86% (inactive).
With CCc1ccc(CNC(=O)CCc2nc(-c3cccs3)no2)cc1 the inhibition was 0.94% (inactive).
With O=C(Nc1nc(-c2ccc3c(c2)OCO3)cs1)c1ccncc1 the inhibition was 58% [fluorescence artefact?] (active).
With COc1nc(NC2CCCCC2)nc(N2CCCCCC2)n1 the inhibition was 6.7% (inactive).
CC(C)CCNC(=O)CC1C(=O)N(Cc2ccccc2)C(C)c2nc3ccccc3n21 (stereo unspecified) was tested, and the inhibition was -8.13% (inactive).
For Cc1nc(NC(=O)C2CCCCC2)sc1C, the inhibition was 0.45% (inactive).
With O=c1c2ccccc2nc(CSc2nnnn2-c2ccccc2)n1-c1ccccc1 the inhibition was 70% [fluorescence artefact?] (active).
For CC1(C)C2CCC13CS(=O)(=O)NC3C2 (stereo unspecified), the inhibition was 3.36% (inactive).
With CCOc1cc(NC(=O)c2ccco2)c(OCC)cc1NC(=O)COc1ccccc1 the inhibition was 77.7% [fluorescence artefact?] (active).
For Cc1ccc(SCC(=O)c2cc(C)c(OC(=S)N(C)C)c(C)c2)cc1, the inhibition was 1.54% (inactive).
In the case of C=C(C)Cn1c(SCC(=O)NCc2ccco2)nc2sc3c(c2c1=O)CCC3, the inhibition is reported as 7.04% (inactive).
In the case of COc1ccc(CC(=O)Nc2ccc(-c3nnc(-c4ccccc4)o3)cc2)cc1, the inhibition is reported as 40.1% (inactive).
Oc1ccc(-c2onc3ccc(Cl)cc23)cc1 was tested, and the inhibition was 2.22% (inactive).
With O=C(CSc1nc2cccnc2n1Cc1ccccc1)N1CCc2ccccc21 the inhibition was 34.4% (inactive).
COC(=O)c1ccccc1NC(=O)CN(Cc1ccc(Cl)cc1)S(C)(=O)=O was tested, and the inhibition was 5.73% (inactive).
With CCOC(=O)N1CCN(C(c2cccnc2)c2ccc3cccnc3c2O)CC1 (stereo unspecified) the inhibition was 53.3% [fluorescence artefact?] (active).
With CSc1nc2nc3c(c(=O)n2[nH]1)CCC3 the inhibition was -5.51% (inactive).
CCOc1ccccc1C(=O)NCc1ccco1 was tested, and the inhibition was 10.6% (inactive).
With COc1cccc(NC(=O)CN2CCN(c3nc(-c4cccc(OC)c4)cs3)CC2)c1 the inhibition was -8.12% (inactive).
For Cc1cc(C)nc(N2CCN(c3ncnc4c3oc3ccccc34)CC2)n1, the inhibition was 16.1% (inactive).
With Cc1ccc(-n2c(SCC(=O)Nc3ccc4c(c3)OCO4)nnc2-c2ccccn2)cc1 the inhibition was -7.91% (inactive).
In the case of O=C(CCN1c2ccccc2Sc2ccccc21)Nc1ccccc1, the inhibition is reported as -1.92% (inactive).
